Assay results as given in PubChem BioAssay (NCI).
Compounds without any hit were thinned out: in the full panel of roughly 79,000, 15% have a hit. Active and inactive are the calls of the source. Cut-off read from the data, not from the text of the source: active = growth inhibition above about 70%; inactive = the rest.

assay: NCI Yeast Anticancer Drug Screen. Data for the rad50 strain (AID 155);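 note: 0% = growth of vehicle-only cultures of the same strain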; details: S. cerevisiae rad50 strain growth inhibition; at 50.0 µM; active compounds read high
Summary of the method: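 DNA repair mutant yeast, compound exposure, growth read-out; inhibition is taken relative to vehicle.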

Structure (SMILES)	growth inhibition
CCOC(SCC)C(O)C(O)C(O)C(O)CO (stereo not given)	-1.9% (inactive)
c1ccc(OCCCCN2CCNCC2)cc1	1.85% (inactive)
O=C(O)c1ccccc1C(=O)OCC1CCCc2ccccc21 (stereo not given)	11.7% (inactive)
CCOC(=O)c1c(N)n(-c2ccccc2)c(=S)n(-c2ccccc2)c1=O	-17% (inactive)
O=C1c2ccccc2C(=O)N1n1c(Cc2ccccc2)n[nH]c1=O	-16.1% (inactive)
COc1ccc(/C=C2\N=C(c3ccc(Cl)cc3)OC2=O)cc1Br	10.2% (inactive)
c1ccc(CCCC2Sc3cccc4cccc(c34)S2)cc1	-47.2% (inactive)
NCCSC(O)(C(F)(F)F)C(F)(F)F	19.6% (inactive)
Nc1ccc([N+](=O)[O-])cc1F	-18.6% (inactive)
CC(=O)N1CN2C(=O)CCC2c2cc(C)ccc21 (stereo not given)	10.1% (inactive)
CCCNCCCCC(C)Nc1cc(OC)cc2cccnc12 (stereo not given)	7.1% (inactive)
COC(=O)Nn1cc(C(C(C)=O)C(C)=O)c(C(C)=O)c1C	-6.9% (inactive)
CC(C)C(N)C(=O)NC(C(=O)O)C(C)C (stereo not given)	12.8% (inactive)
O=C(O)c1ncn2c(=O)n(CCCl)nnc12	-18.9% (inactive)
CCCCc1c2c([n+]([O-])c3c1CCCC3)CCCC2	29.4% (inactive)
O=C(c1ccc(Cl)cc1Cl)C(CS(=O)(=O)O)CS(=O)(=O)O	-20.9% (inactive)
C=C1CC[C@H]2C(C)=CC[C@H]3C(=C)C(=O)O[C@@H]3[C@@H]12	-36.4% (inactive)
Nc1cc(C(=O)c2ccccc2C(=O)O)ccc1Cl	-34.3% (inactive)
O=C(/C=C(/Nc1ccccc1)c1ccccc1)c1ccccc1	7.3% (inactive)
Fc1cccc(C(Nc2nncs2)Nc2nncs2)c1	14.1% (inactive)

Structure (SMILES)	growth inhibition
COC(=O)C1(Cc2ccccc2)Cc2cc3c(cc2C1=O)CCC3 (stereo not given)	20.9% (inactive)
CC(=O)CC(=O)Nc1cccc(C)c1C	-8.1% (inactive)
c1ccc2c[n+](CCCC[n+]3ccc4ccccc4c3)ccc2c1	46.5% (inactive)
CCOC(=O)c1cc2nc3ccccn3c(=O)c2cc1N	-1.15% (inactive)
CCCCCCCC/C=C\CCCCCCCC(=O)NCCN1CCCCC1	99% (active)
CC(C)CCC[C@@H](C)[C@H]1CC[C@H]2C3=CC=C4C[C@H](OC(=O)c5ccccc5)CC[C@]4(C)[C@H]3CC[C@]12C	0.4% (inactive)
O=C1Nc2ccccc2C12OCCS2 (stereo not given)	-4.1% (inactive)
Cc1ncc(CSCC(=O)O)c(N)n1	3.5% (inactive)
Clc1ccc(CSCSCc2ccc(Cl)cc2)cc1	5.95% (inactive)
O=C(Oc1c(OC(=O)c2ccccc2)c2ccccc2c2ccccc12)c1ccccc1	3.2% (inactive)
O=c1[nH]cc(CS)c(=O)[nH]1	28.4% (inactive)
COC(=O)c1cc2cc3ccccc3cc2cc1C(=O)OC	1.7% (inactive)
N#CCC(=O)c1ccc(N)cc1	16.1% (inactive)
CCOCCOCCOCOCCOCCOCC	17.2% (inactive)
CCN(CC)CCC(=O)N1C/C(=C/c2ccccc2)C(=O)/C(=C\c2ccccc2)C1	47.4% (inactive)
CC(C)(C)OC(=O)Cc1c[nH]c2ccccc12	-38.2% (inactive)
Cc1cc(C)c2cccc-2c(C)c1	-11.8% (inactive)
OC1OCc2cc3ccccc3cc21 (stereo not given)	21.4% (inactive)
COCCCNc1nc(N)c(C#N)c(C#N)c1C#N	4.3% (inactive)
CC(=O)OC1CCC2(C)C(=CCC3C2CCC2(C)C(/C(C)=N/NC(N)=O)CCC32)C1 (stereo not given)	14.4% (inactive)

assay: NCI Yeast Anticancer Drug Screen. Data for the mec2-1 strain (AID 157); details: S. cerevisiae mec2-1 strain, at 50.0 µM, active compounds read high
Summary of the method: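 Compounds were applied to mec2-1 yeast cells. Their growth was then compared with that of vehicle-treated cultures to give growth inhibition.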

Structure (SMILES)	growth inhibition
CCOC(SCC)C(O)C(O)C(O)C(O)CO (stereo not given)	-4.2% (inactive)
c1ccc(OCCCCN2CCNCC2)cc1	-14.3% (inactive)
O=C(O)c1ccccc1C(=O)OCC1CCCc2ccccc21 (stereo not given)	45.7% (inactive)
CCOC(=O)c1c(N)n(-c2ccccc2)c(=S)n(-c2ccccc2)c1=O	-24.4% (inactive)
O=C1c2ccccc2C(=O)N1n1c(Cc2ccccc2)n[nH]c1=O	-28.2% (inactive)
COc1ccc(/C=C2\N=C(c3ccc(Cl)cc3)OC2=O)cc1Br	-2.15% (inactive)
c1ccc(CCCC2Sc3cccc4cccc(c34)S2)cc1	-25.6% (inactive)
NCCSC(O)(C(F)(F)F)C(F)(F)F	8.85% (inactive)
Nc1ccc([N+](=O)[O-])cc1F	-9.05% (inactive)
CC(=O)N1CN2C(=O)CCC2c2cc(C)ccc21 (stereo not given)	14.9% (inactive)
CCCNCCCCC(C)Nc1cc(OC)cc2cccnc12 (stereo not given)	-14.8% (inactive)
COC(=O)Nn1cc(C(C(C)=O)C(C)=O)c(C(C)=O)c1C	-0.15% (inactive)
CC(C)C(N)C(=O)NC(C(=O)O)C(C)C (stereo not given)	-9.35% (inactive)
O=C(O)c1ncn2c(=O)n(CCCl)nnc12	-16.4% (inactive)
CCCCc1c2c([n+]([O-])c3c1CCCC3)CCCC2	30.3% (inactive)
O=C(c1ccc(Cl)cc1Cl)C(CS(=O)(=O)O)CS(=O)(=O)O	-27.2% (inactive)
C=C1CC[C@H]2C(C)=CC[C@H]3C(=C)C(=O)O[C@@H]3[C@@H]12	-17% (inactive)
Nc1cc(C(=O)c2ccccc2C(=O)O)ccc1Cl	-46.7% (inactive)
O=C(/C=C(/Nc1ccccc1)c1ccccc1)c1ccccc1	11.4% (inactive)
Fc1cccc(C(Nc2nncs2)Nc2nncs2)c1	-0.1% (inactive)

Structure (SMILES)	growth inhibition
COC(=O)C1(Cc2ccccc2)Cc2cc3c(cc2C1=O)CCC3 (stereo not given)	3.75% (inactive)
CC(=O)CC(=O)Nc1cccc(C)c1C	-15.2% (inactive)
c1ccc2c[n+](CCCC[n+]3ccc4ccccc4c3)ccc2c1	17.1% (inactive)
CCOC(=O)c1cc2nc3ccccn3c(=O)c2cc1N	-17.5% (inactive)
CCCCCCCC/C=C\CCCCCCCC(=O)NCCN1CCCCC1	99.5% (active)
CC(C)CCC[C@@H](C)[C@H]1CC[C@H]2C3=CC=C4C[C@H](OC(=O)c5ccccc5)CC[C@]4(C)[C@H]3CC[C@]12C	5.5% (inactive)
O=C1Nc2ccccc2C12OCCS2 (stereo not given)	25.2% (inactive)
Cc1ncc(CSCC(=O)O)c(N)n1	-16.1% (inactive)
Clc1ccc(CSCSCc2ccc(Cl)cc2)cc1	-15.3% (inactive)
O=C(Oc1c(OC(=O)c2ccccc2)c2ccccc2c2ccccc12)c1ccccc1	9.35% (inactive)
O=c1[nH]cc(CS)c(=O)[nH]1	0.85% (inactive)
COC(=O)c1cc2cc3ccccc3cc2cc1C(=O)OC	14.4% (inactive)
N#CCC(=O)c1ccc(N)cc1	-19.6% (inactive)
CCOCCOCCOCOCCOCCOCC	-25.2% (inactive)
CCN(CC)CCC(=O)N1C/C(=C/c2ccccc2)C(=O)/C(=C\c2ccccc2)C1	37.9% (inactive)
CC(C)(C)OC(=O)Cc1c[nH]c2ccccc12	-27.1% (inactive)
Cc1cc(C)c2cccc-2c(C)c1	-11.3% (inactive)
OC1OCc2cc3ccccc3cc21 (stereo not given)	-0.95% (inactive)
COCCCNc1nc(N)c(C#N)c(C#N)c1C#N	-6.15% (inactive)
CC(=O)OC1CCC2(C)C(=CCC3C2CCC2(C)C(/C(C)=N/NC(N)=O)CCC32)C1 (stereo not given)	-2.8% (inactive)
